GLP1R inv ag: GLP-1 receptor (human) inverse agonism | P43220 | HEK293 GLP-1R CRE-luciferase, luminescence, 24 h; GLP-1R form is constitutively active | Potency, µM (top dose mostly 38.3 µM), most hits filed as inhibitors | actives 1.6% (n = 410,000); note: nearly all actives have a fitted effect of over 55% in size
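Constitutively active GLP-1R drives a cAMP-responsive luciferase in stably transfected HEK293 cells; test compounds are added after overnight (12 h) attachment and left 24 hr, and signal loss in luminescence marks inhibition.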
GLP-1R agonist: GLP-1 receptor (human) agonism. Potency, µM (titrated, usually from 45.6 µM), most hits filed as activators. P43220. HEK293 GLP-1R CRE-luciferase, luminescence, 4-6 h; cells express a hypersensitive GLP-1R form. actives 0.007% (n = 380,000)
D3 ag: agonists of human D3 dopamine receptor. D3R DiscoveRx beta-arrestin cells, luminescence, 90 min. max activation, %. actives 0.58% (n = 410,000). AID 652048; in the data active = max activation above about 30%
Target sequence (P35462 whole entry, looked up): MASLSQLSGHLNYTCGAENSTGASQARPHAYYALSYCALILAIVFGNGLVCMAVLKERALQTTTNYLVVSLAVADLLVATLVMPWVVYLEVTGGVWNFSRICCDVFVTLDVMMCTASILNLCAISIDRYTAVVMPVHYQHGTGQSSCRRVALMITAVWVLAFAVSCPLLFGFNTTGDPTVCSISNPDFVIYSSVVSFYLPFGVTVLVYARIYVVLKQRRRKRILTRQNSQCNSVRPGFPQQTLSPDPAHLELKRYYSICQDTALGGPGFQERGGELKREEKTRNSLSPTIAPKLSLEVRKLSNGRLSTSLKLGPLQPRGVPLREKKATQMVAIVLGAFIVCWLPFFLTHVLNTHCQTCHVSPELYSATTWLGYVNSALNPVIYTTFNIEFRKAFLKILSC
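Agonist-mode cell screen: cells plated at 1500/well and incubated overnight at 37 °C, then exposed to library compounds for 90 min at 37 °C. Detection reagent was added for 30–60 min at room temperature, and luminescence was read.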
GLP1R cytotox: cytotoxicity counter-screen for GLP-1 receptor inverse agonists; HEK293 cAMP-luciferase reporter cells, luminescence, 24 h; Potency, µM (highest dose often 38.3 µM), actives largely listed as inhibitors; actives 0.13% (n = 410,000); AID 624418;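 note: loss of luciferase light is scored as toxicity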
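Cells in DMEM/10% Nu serum/1% pen-strep, 1536-well format. Pre-incubated 12 h, dosed with 23 nL compound, incubated a further 24 h. Luciferase detection, 12 min at room temp, luminescence.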
DRD3 antagonist: antagonists of human D3 dopamine receptor | actives 2.5% (n = 360,000) | D3R cells, DiscoveRx beta-arrestin luminescence, antagonist mode; hits give low values | max response, negative = inhibition, % | P35462 | AID 652054; in the data active = max response below about -50%; inconclusive = no clear call, values can overlap the other calls
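Cells expressing the human receptor were seeded at 1500 cells/well, incubated overnight at 37 degrees C in 5% CO2, then exposed to library compounds with dopamine controls for 90 minutes at 37 degrees C before luminescent detection.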
ClpP mod: qHTS Assay for Activators of ClpP; purified B. subtilis ClpP, FRET peptide cleavage, 20 min; Potency, µM (top dose mostly 57.5 µM); actives 1.9% (n = 340,000); AID 651965, 2013; active = well fitted falling curve with a large enough effect; inconclusive = small, poorly fitted or top-dose-only effect; inactive = no such curve, though single readings can be large or run the other way; note: the source files actives as falling curves though it sought activators and does not explain the sign; nearly all actives have a fitted effect of over 65% in size
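Buffer: 100 mM Tris/HCl pH8, 100 mM KCl, 0.05% low protease BSA, 2.5% glycerol, 0.01% Tween-20. ClpP 10 microg/mL final; 20 min RT; delta FRET normalized to ADEP and DMSO controls.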
Numbers stand for hits; i = inactive; ? = inconclusive; nt = no result shown. The list is not random: actives were taken first. Their share in the collection is about 5.7%. Unless noted, calls come from the whole dose curve; as a rule, active = well fitted curve in the direction sought with a large enough effect; inconclusive = small, poorly fitted or top-dose-only effect, or another doubt; inactive = no such curve, though single readings can be large; an effect the other way counts as inactive or inconclusive.

SMILES	GLP1R inv ag	GLP-1R agonist	D3 ag	GLP1R cytotox	DRD3 antagonist	ClpP mod
CC(=O)OCC(=O)Nc1ccccc1OC(F)F	i	i	i	i	i	nt
COc1ccccc1-c1nc(C#N)c(N2CCN(c3ccccc3)CC2)o1	?	i	i	i	?	28µM
CCC(Oc1ccccc1)C(=O)Nc1ccc(OCc2cc(=O)n3ccc(C)cc3n2)cc1 (configuration not stated)	i	nt	i	i	nt	i
O=C(NCCN1CCc2ccccc2C1)Nc1ccc(F)cc1	?	i	i	i	-77.2	i
O=C(Cn1ncc2c3ccccc3n(Cc3ccccc3)c2c1=O)N1CCN(c2ccccn2)CC1	?	i	i	i	i	?
CSc1ccc(CN2CCC2(C)C(=O)NC2CCc3ccccc32)cc1 (configuration not stated)	?	i	i	i	-70	i
COc1ccc(NC(=S)NNc2ccc([N+](=O)[O-])cc2S(=O)(=O)Nc2ccc(C)cc2C)cc1	?	i	i	?	i	i
Cn1c(=O)n(C)c2cc([N+](=O)[O-])c(N3CCN(C(=O)c4cccc(Cl)c4)CC3)cc21	i	i	i	i	-60	i
CSc1ccc(Cl)c(C(=O)OCC(=O)Nc2ccccc2OC(F)F)c1	i	i	i	i	i	28.2µM
COc1ccc(S(=O)(=O)NCc2cccnc2)cc1NC(=O)c1ccccc1C	i	i	i	i	i	nt
O=C(c1cc(-c2ccccn2)nc2c(Cl)cccc12)N1CCN(C(=O)C2CCCO2)CC1 (configuration not stated)	i	i	i	i	-51	i
CCOC(=O)C1=CN(Cc2cccc(F)c2)S(=O)(=O)NC1c1cccc(OC)c1 (configuration not stated)	i	i	i	i	i	i
CCOc1ccc(CNC(=O)CSc2nnc(C)c3c(C)n(-c4ccc(Cl)cc4)nc23)cc1	i	nt	i	i	nt	i
O=C(c1ccco1)N1CCN(CC(O)COc2ccc(Br)cc2)CC1 (configuration not stated)	?	i	35	i	i	nt
COc1ccc(NC(=O)Cn2ccn(-c3ccccc3)c(=O)c2=O)cc1	i	nt	i	i	nt	i
CC(C)c1cc(Cn2c3ccccc3c(=O)n2C(C)CBr)on1 (configuration not stated)	i	i	i	i	i	i
CN1CCN(C(=S)c2cn(Cc3cccc(F)c3)c3ccccc23)CC1	?	i	i	i	i	i
CCCCOc1ccc(C(=O)Nc2ccc3c(c2)N(C(C)=O)CCC3)cc1	1.1µM	nt	i	i	nt	i
CCN1C(=O)c2ccccc2S(=O)c2ccc(C(=O)NCc3ccc(OC)cc3)cc21 (configuration not stated)	i	i	i	i	-51.2	i
CN(CCOc1ccc(Cl)cc1)C(=O)c1cc(-c2ccco2)nc2ccccc12	10µM	i	42	?	i	28µM
COc1ccc(/C(C)=N/NC(=S)Nc2cc(C)ccc2C)cc1	?	i	i	3.5µM	i	i
O=[N+]([O-])c1ccc2nc(CO)[nH]c2c1	nt	nt	nt	nt	nt	i
COc1ccc(CC(NC(C)=O)C(=O)NC2CCN(c3nc(C)cc(C)c3C#N)CC2)c(OC)c1 (configuration not stated)	i	i	i	i	i	12.6µM
O=C(CN(c1ccc(Cl)c(C(F)(F)F)c1)S(=O)(=O)c1ccccc1)N1CCc2ccccc2C1	?	nt	i	i	nt	i
CN(C)CC#CCC(O)(c1ccccc1)c1ccccc1	?	i	i	i	i	i
Cc1cc(N2CCOCC2)nc2ccc(NC(=O)C3CCC(C)CC3)cc12 (configuration not stated)	?	i	i	i	i	14µM
CN(Cc1ccccc1)c1ccc(C(CC(N)=O)NC(=O)c2ccc(Br)cc2)cc1[N+](=O)[O-] (configuration not stated)	?	i	i	i	-51.6	i

Screens deposited in PubChem BioAssay by National Center for Advancing Translational Sciences (NCATS).
